Compounds without any hit were thinned out: in the full panel of roughly 83,000, 20% have a hit.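 Cell lines were cultured in 96-well plates, exposed to a single compound concentration, and assessed for percent growth 48 hours later.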 Values without a mark were called inactive. The source made the active and inactive calls. Rule for the calls: active = growth percent below 10; inactive = the rest.

Among the test systems are NCI-H23 lung; NCI-H226 lung; NCI-H322M lung; HOP-62 NSCLC; NCI-H460 lung; HOP-92 NSCLC; A549/ATCC NSCLC; 786-0 renal; COLO 205 colon.
Common to all, as to assay: NCI-60 one-dose screen, 48 h (100 = growth as untreated, 0 = no growth, -100 = all killed)
Holding throughout (conditions): 10 µM unless noted

Take `N#Cc1c(-c2ccccc2)cc(-c2ccccc2)n(CCCCCCC(=O)O)c1=O`: the growth was 96.7% with NCI-H23 lung; 93.1% with NCI-H226 lung; 96.5% in the test on NCI-H322M lung; 94.4% in the test with HOP-62 NSCLC; 102% in the test on NCI-H460 lung; 125% with HOP-92 NSCLC. Further, the growth in the test with A549/ATCC NSCLC was 102%; in the test with 786-0 renal it was 105%; in the test with COLO 205 colon, 111%.

With `CC(NC(=O)Oc1cccc2ccccc12)c1ccccc1` (stereo not given), the growth in the test on NCI-H23 lung was 92.8%; in the test on NCI-H226 lung it was 99.7%; with NCI-H322M lung it was 107%; in the test with HOP-62 NSCLC it was 100%; in the test with NCI-H460 lung, 105%; in the test on HOP-92 NSCLC, 103%. Moreover, the growth was 73.1% with A549/ATCC NSCLC, 103% with 786-0 renal and 110% in the test with COLO 205 colon.

With `O=C(C(=O)N1CCOCC1)c1cn(CCCn2cc(C(=O)C(=O)N3CCOCC3)c3ccccc32)c2ccccc12`, the growth was 113% in the test on NCI-H23 lung; 102% in the test on NCI-H226 lung; 103% in the test on NCI-H322M lung; 103% in the test with HOP-62 NSCLC; 129% in the test with NCI-H460 lung; 78.8% with HOP-92 NSCLC. Further, the growth in the test with A549/ATCC NSCLC was 104%; in the test on 786-0 renal it was 104%; with COLO 205 colon, 105%.

For the compound `O=C(Nc1ccccc1OC(=O)c1ccccc1)c1ccccc1`, the growth was 70.6% with NCI-H23 lung; 104% in the test with NCI-H226 lung; 72.3% with NCI-H322M lung; 85.2% in the test with HOP-62 NSCLC; 98.1% in the test with NCI-H460 lung; 89.5% in the test with HOP-92 NSCLC. Moreover, the growth is 81.3% with A549/ATCC NSCLC, 96% with 786-0 renal and 108% in the test with COLO 205 colon.

For the compound `CSc1nc(-c2ccc(O)cc2O)c2c(=O)[nH]c(Nc3ccc(S(=O)(=O)Nc4nc(C)cc(C)n4)cc3)nc2n1`, the growth is 105% with NCI-H23 lung; 105% in the test with NCI-H226 lung; 108% in the test with NCI-H322M lung; 89.6% in the test on HOP-62 NSCLC; 111% in the test on NCI-H460 lung; 24.6% with HOP-92 NSCLC. Further, the growth was 112% with A549/ATCC NSCLC, 100% in the test with 786-0 renal and 112% in the test on COLO 205 colon.

For `C=C1CC[C@@H]2[C@](C)(COC(C)=O)[C@H](OC(C)=O)CC[C@@]2(C)[C@@H]1CC(NCc1ccccc1)C1=CCOC1=O` (stereo not given in full), the growth with NCI-H23 lung was 57.4%; with NCI-H226 lung, 11.4%; in the test on NCI-H322M lung, 77%; with HOP-62 NSCLC, 89%; with NCI-H460 lung, 48.4%; with HOP-92 NSCLC it was 41.7%. Moreover, the growth is 49.2% in the test with A549/ATCC NSCLC, 71.4% with 786-0 renal and 45.6% in the test on COLO 205 colon.

Consider `CCCCCc1c(C)[nH]c(/C=C2\N=C(c3ccc[nH]3)C=C2OCc2ccccc2)c1C`, for which the growth in the test with NCI-H23 lung is -67.3% [100 µM] (active); with NCI-H226 lung, -42.5% [100 µM] (active); in the test with NCI-H322M lung, -94.6% [100 µM] (active); in the test on HOP-62 NSCLC, -91.9% [100 µM] (active); in the test on NCI-H460 lung it was -40.4% [100 µM] (active); in the test on HOP-92 NSCLC, -77.6% [100 µM] (active). Besides, the growth in the test with A549/ATCC NSCLC is -70% [100 µM] (active); in the test with 786-0 renal it was -75.7% [100 µM] (active); in the test on COLO 205 colon it was -84% [100 µM] (active).

`Nc1ccccc1C#Cc1ccccc1C#Cc1ccc(OCCCCCCOc2ccc(C#Cc3ccccc3C#Cc3ccccc3N)cc2)cc1`: the growth in the test with NCI-H23 lung was 95.3%; in the test with NCI-H226 lung, 99.6%; in the test on NCI-H322M lung, 106%; with HOP-62 NSCLC, 93.9%; with NCI-H460 lung it was 114%; in the test on HOP-92 NSCLC, 88.8%. Moreover, the figures for the growth in the test with A549/ATCC NSCLC, in the test on 786-0 renal and in the test on COLO 205 colon were 106%, 89.8% and 96.7%, respectively.

For `COc1cnc2c(c1)C(=O)c1c-2n(CCCN2CCCC2)c(=O)c2cc(F)ccc12`, the growth was -19.5% (active) in the test on NCI-H23 lung; -81.2% (active) in the test on NCI-H226 lung; 4.72% (active) in the test with NCI-H322M lung; -16.4% (active) in the test with HOP-62 NSCLC; -47.9% (active) in the test with NCI-H460 lung; -5.39% (active) in the test on HOP-92 NSCLC. The growth in the test on A549/ATCC NSCLC is -80.4% (active); in the test on 786-0 renal, -88.5% (active); in the test on COLO 205 colon, -6.43% (active).

With `CC(=O)OCC(=O)[C@@]1(O)CC[C@H]2[C@@H]3CCC4=CC(=O)CC[C@]4(C)[C@@]3(F)[C@@H](O)C[C@@]21C`, the growth with NCI-H23 lung is 108%; with NCI-H226 lung it was 68.8%; in the test on NCI-H322M lung, 129%; in the test with HOP-62 NSCLC, 109%; in the test on NCI-H460 lung, 94%; in the test on HOP-92 NSCLC, 66.9%. Moreover, the growth was 78.4% with A549/ATCC NSCLC, 116% in the test on 786-0 renal and 97.8% in the test with COLO 205 colon.

Take `COc1cc(/C=C/c2cc(/C=C/c3ccc(O)c(OC)c3)n(C(=O)c3ccc(Cl)cc3)n2)ccc1O`: the growth in the test on NCI-H23 lung was 21.8%; in the test on NCI-H226 lung, 48.4%; with NCI-H322M lung, 28.5%; in the test on HOP-62 NSCLC, 20.3%; in the test on NCI-H460 lung, 4.86% (active); in the test with HOP-92 NSCLC it was -2.95% (active). Further, the growth was 12.4% in the test on A549/ATCC NSCLC, 19.5% in the test with 786-0 renal and 98.7% in the test with COLO 205 colon.

On to `Cc1cc(-c2ccccc2)cc(C)n1`, for which the growth in the test on NCI-H23 lung is 103%; in the test with NCI-H226 lung, 102%; in the test on NCI-H322M lung, 105%; in the test with HOP-62 NSCLC, 112%; in the test with NCI-H460 lung, 112%; in the test on HOP-92 NSCLC, 95.4%. Besides, the growth in the test on A549/ATCC NSCLC is 92.7%; in the test with 786-0 renal, 99%; in the test on COLO 205 colon it was 120%.

Take `COc1ccc(CCN2C(=O)CCC3=C2CCCC3=O)cc1OC`: the growth was 98.2% in the test with NCI-H23 lung; 105% with NCI-H226 lung; 98% in the test on NCI-H322M lung; 95.3% in the test on HOP-62 NSCLC; 106% with NCI-H460 lung; 78.2% in the test with HOP-92 NSCLC. The growth with A549/ATCC NSCLC was 106%; in the test on 786-0 renal it was 108%; with COLO 205 colon, 88.6%.

As for `Cc1ccc(C(=O)Cc2ccccc2)c(O)c1`, the growth in the test on NCI-H23 lung was 101%; in the test on NCI-H226 lung, 102%; with NCI-H322M lung it was 77.6%; with HOP-62 NSCLC, 104%; in the test on NCI-H460 lung, 111%; with HOP-92 NSCLC, 87.3%. Moreover, the growth with A549/ATCC NSCLC is 102%; with 786-0 renal it was 112%; with COLO 205 colon it was 109%.

Take `Clc1ccc(C2c3ccccc3-c3nccn32)c(Cl)c1` (stereo not given): the growth is 40% in the test on NCI-H23 lung; 66.6% with NCI-H226 lung; 88.1% with NCI-H322M lung; 78.2% in the test on HOP-62 NSCLC; 88.5% with NCI-H460 lung; -2.6% (active) with HOP-92 NSCLC. For the same compound, the growth in the test on A549/ATCC NSCLC was 79.6%; with 786-0 renal, 80.8%; with COLO 205 colon, 97.2%.

For the origin of these results see PubChem BioAssay (NCI).
